# Data reported in paper PMC5540273 (PLoS ONE, 2017).
# Test system: MYO3B
# Conditions: concentration: 1 μM, replicates: in singlicate; n = 1
# 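Also: KINOMEscan kinase panel screen.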
row,SMILES,%Inh [%]
1,N#CC1(c2cccc(C(=O)Nc3cccc(Oc4ccc5nc(NC(=O)C6CC6)sc5n4)c3)c2)CC1,0
2,O=C(Nc1n[nH]c2nc(-c3ccccc3)ccc12)C1CC1 [SB-708999],0
3,CC(C)c1nc(-c2cccc(NS(=O)(=O)c3c(F)cccc3F)c2)c(-c2ccnc(Nc3ccc(N4CCOCC4)nc3)n2)s1.Cl [GSK1723980],47
4,Cl.Cl.NCC(NC(=O)c1cc(-c2cccnc2)c(-c2ccnc3[nH]ccc23)s1)c1ccccc1 (stereo not shown) [GSK1323434],0
5,COC(=O)Nc1nc2cc(Oc3ccc(NC(=O)Nc4cccc(SC)c4)cc3)ccc2[nH]1.Cl [GW697999],0
6,O=C(Nc1n[nH]c2nc(-c3ccccc3O)ccc12)C1CC1 [SB-711880],1
7,O=C(Nc1n[nH]c2cc(-c3cccs3)ccc12)C1CC1 [SB-731284],0
8,O=C(Nc1c(F)cccc1F)c1cc(C(=O)c2ccccc2F)c[nH]1 [GSK1326180],0
9,Cc1ccc(Nc2ccnc(Nc3ccc(C)c(F)c3)n2)cc1O.Cl [GW582868],0
10,COc1cccc(-c2nc(-c3ccccc3)[nH]c2-c2ccncc2)c1 [SB-610250],0
11,CCn1cnc2c(NCc3ccccc3)ncnc21 [SKF-96418],0
12,Cl.Cl.NC(CNC(=O)c1cc(Br)c(-c2ccnc3[nH]ccc23)s1)c1ccccc1 (stereo not shown) [GSK1322949],0
13,CN(c1ccc(F)c(NC(=O)c2cccc(OC(C)(C)C#N)c2Cl)c1)c1ccc2nc(NC(=O)C3CC3)sc2n1,0
14,Fc1cc(Cl)ccc1Nc1ccnc2cc(-c3ccc(CN4CCOCC4)o3)ccc12 [GW560109],1
15,COc1cc(Nc2ccnc3cc(-c4ccncc4)ccc23)cc(OC)c1OC.Cl [GW494610],6
16,Cc1ccc(O)cc1Nc1ccnc2cc(-c3ccc(CN4CCCCC4)o3)ccc12 [GW557777],0
17,Nc1ncc(-c2ccc3nccc(-c4ccncc4)c3c2)cc1S(=O)(=O)N1CCCCC1 [GSK1693850],0
18,COc1ccc(C)c(Nc2ccnc(Nc3ccc(-c4cnc[nH]4)cc3)n2)c1.Cl [GW784041],27
19,Fc1cc(Cl)ccc1Nc1ccnc2cc(-c3ccc(CN4CCSCC4)o3)ccc12 [GW560106],0

row,SMILES,%Inh [%]
1,Cc1ccc(NC(=O)c2ccnc(N3CCCCC3)c2)cc1-c1ccc(C(=O)NCC2CC2)cc1 [GW775610],3
2,CCOc1nccc(-c2c(-c3ccc(F)cc3)ncn2C2CCNCC2)n1 [SB-249175],0
3,O=C(O)C(F)(F)F.O=c1[nH]ccc2nc(N[C@@H]3CCNC3)nc(Nc3ccc4c(c3)S(=O)(=O)CC4)c12 [GSK2181306],4
4,c1ccc(Oc2ccc(Nc3ccnc4cc(-c5ccc(CN6CCCCC6)o5)ccc34)cc2)nc1 [GW567143],14
5,Cc1ccc(C)c(NC(=O)Nc2ccc(C)c(-c3ccc(C(=O)Nc4ccncc4)cc3)c2)c1 [GSK1398473],0
6,Cn1cc(-c2cnc(N)c3c(-c4ccc5c(c4)CCN5C(=O)Cc4ccccc4)csc23)cn1 [GSK2593074],45
7,O=C(O)C(F)(F)F.O=c1[nH]ccc2nc(N[C@@H]3CCNC3)nc(Nc3cc(Cl)cc(Cl)c3)c12 [GSK2188764],0
8,Cl.O=C(Nc1ccc(Oc2ccc3[nH]c(NC(=O)c4ccco4)nc3c2)cc1)Nc1cc(C(F)(F)F)ccc1F [GW683134],9
9,Cc1cccc(Nc2nc(NCCN)ncc2C(N)=O)c1 [GSK1292139],0
10,CC(C)NCC(Cc1ccccc1)NC(=O)c1cc(Br)c(-c2ccnc3[nH]ccc23)s1.Cl.Cl (stereo not shown) [GSK1383281],0
11,Nc1cccc(-c2ccc3c(N)n[nH]c3c2)c1 [GSK2193613],0
12,COc1cc(Nc2nccc(N3CCC(NS(=O)(=O)c4ccc(NC(C)=O)cc4)CC3)n2)cc(OC)c1OC [GSK1379825],0
13,Cc1nn2c(=O)cc(N3CCO[C@H](C)C3)nc2n1Cc1cccc(Cl)c1Cl [GSK2373693],0
14,CN1CCN(Cc2ccc(NC(=O)Nc3ccc(N(C)c4ccnc(Nc5ccc(CS(C)(=O)=O)cc5)n4)cc3)cc2)CC1.Cl [GW827654],0
15,COC(=O)Nc1nc2ccc(Oc3ccc(CC(=O)Nc4cc(C(F)(F)F)ccc4F)cc3)cc2[nH]1 [GW680903],0
16,COc1ccc(C2=C(Nc3cccc(O)c3)C(=O)NC2=O)cc1 [SB-390766],0
17,CN(C)c1ncnc2nc[nH]c12 [SKF-31736],0
18,Cc1cc(-c2ccnc(Nc3cccc(C#N)c3)n2)cc(C)c1O [GSK1440913],0
